From PubChem BioAssay
Autofluor counter – counter-screen for toxin protease inhibitors: compound fluorescence. AID 624483. compound autofluorescence counterscreen, microsphere flow cytometry; active compounds read high. fluorescence intensity (test concentration not listed). actives 3.1% (n = 360,000); in the data active = fluorescence intensity above about 16000; inconclusive = no clear call, values can overlap the other calls
Anthrax LF prot – blocks Bacillus anthracis lethal factor protease; P15917; multiplex microsphere protease cleavage assay, LF; inhibition, % at 10 µM; actives 0.12% (n = 360,000); note: plate controls were buffer without enzyme for full effect and enzyme alone for no effect
Target sequence (P15917 whole entry, looked up): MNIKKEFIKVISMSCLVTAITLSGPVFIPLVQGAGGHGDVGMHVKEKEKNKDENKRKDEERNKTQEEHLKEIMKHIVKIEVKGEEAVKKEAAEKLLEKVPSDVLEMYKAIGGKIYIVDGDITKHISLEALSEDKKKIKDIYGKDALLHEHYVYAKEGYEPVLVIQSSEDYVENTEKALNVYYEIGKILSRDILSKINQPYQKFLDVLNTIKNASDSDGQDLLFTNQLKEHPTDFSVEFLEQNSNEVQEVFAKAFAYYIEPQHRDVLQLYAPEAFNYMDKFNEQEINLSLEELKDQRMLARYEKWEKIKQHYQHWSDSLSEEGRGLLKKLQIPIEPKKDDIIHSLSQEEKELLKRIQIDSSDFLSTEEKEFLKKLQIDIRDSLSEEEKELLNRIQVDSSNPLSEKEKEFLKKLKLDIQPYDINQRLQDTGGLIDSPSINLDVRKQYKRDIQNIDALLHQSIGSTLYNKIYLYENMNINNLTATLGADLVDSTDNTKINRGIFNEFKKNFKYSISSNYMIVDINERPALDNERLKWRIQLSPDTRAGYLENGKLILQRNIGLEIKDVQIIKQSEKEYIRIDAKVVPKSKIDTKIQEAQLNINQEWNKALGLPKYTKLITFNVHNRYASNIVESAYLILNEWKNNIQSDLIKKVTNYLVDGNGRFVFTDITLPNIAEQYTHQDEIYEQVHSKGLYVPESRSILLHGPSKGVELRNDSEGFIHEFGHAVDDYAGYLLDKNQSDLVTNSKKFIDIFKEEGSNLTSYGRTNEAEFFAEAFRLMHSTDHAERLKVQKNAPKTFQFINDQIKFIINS
BoNT-F LC inh – inhibitors of Botulinum neurotoxin F light chain protease; Multiplex microsphere protease cleavage assay, flow cytometry; inhibition, % at 10 µM; actives 0.22% (n = 360,000); in the data active = inhibition above about 35%, passing the limit was not always enough; inconclusive = no clear call, values can overlap the other calls; note: plate controls were buffer without enzyme for full effect and enzyme alone for no effect
BoNT A protease – BoNT A light chain protease inhibition; multiplex microsphere protease substrate cleavage, flow cytometry; inhibition, % at 10 µM; actives 0.17% (n = 360,000); AID 588499; note: plate controls were buffer without enzyme for full effect and enzyme alone for no effect
Mtb FBA inh – Mtb fructose-bisphosphate aldolase inhibition; AID 588726; purified M. tuberculosis FBA, fluorescence read-out; inhibition, % at 1 µM; actives 2.3% (n = 360,000); in the data active = inhibition above about 27%;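 note: 0% = vehicle and 100% = reference inhibitor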
GDH-TPI inh – counter-screen for M. tuberculosis FBA inhibitors: GDH-TPI coupled enzymes; inhibition, % at 4.8 µM; AID 588335; GDH-TPI coupled enzyme counterscreen, NADH absorbance; actives 1.2% (n = 360,000); in the data active = inhibition above about 30%;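 note: 0% = DMSO wells and 100% = wells lacking the enzyme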
The depositor's hits bear a star; ? = inconclusive; + = active, no number. Shown are actives, neighbours in structure and some others; about 6.7% of the full set was active somewhere. Cut-off read from the data, not from the text of the source, unless noted: active = inhibition above about 30%; inconclusive = no clear call, values can overlap the other calls; inactive = below that.

SMILES	Autofluor counter	Anthrax LF prot	BoNT-F LC inh	BoNT A protease	Mtb FBA inh	GDH-TPI inh
COC(=O)c1sc(=S)n(-c2cccc(Cl)c2)c1N	26583*	-2	-11	-9	-3	27
COc1ccc(/C=C/c2nc(C#N)c(NCCN(C)C)o2)cc1OC	3632	-5	-2	1	15	28
CCc1nc(SCc2nc3ccccc3[nH]2)c2oc3ccccc3c2n1	17511*	-8	5	5	-2	11
NS(=O)(=O)c1ccc(-c2ccc(/C=C3\SC(=S)N(C4CCS(=O)(=O)C4)C3=O)o2)cc1 (stereo not drawn)	4298	46*	19	65*	-2	4
COc1cc(C2=NOC(C(=O)NCc3ccc(F)cc3)C2)cc(OC)c1OC (stereo not drawn)	17938*	0	-6	-2	0	9
COc1cc(/C=N/NC(=O)c2cc(-c3ccc4c(c3)OCO4)n[nH]2)ccc1O	1957	-2	-3	0	-3	39*
Cc1ccc(CN2CCN(CC(=O)NC(C)CCc3ccccc3)C2=O)cc1 (stereo not drawn)	5272	-2	1	0	2	-3
CC(=O)c1ccc(OC(NC(=O)c2ccco2)C(Cl)(Cl)Cl)cc1 (stereo not drawn)	9912	-6	-19	0	7	11
Cc1ccc(NC(=O)Cn2cccc2)c(C)c1	4255	-2	-6	-1	-9	-5
O=C(Nc1ccc(S(=O)(=O)NCc2ccco2)cc1)c1cccc(F)c1	3210	1	-17	-5	2	0
O=[N+]([O-])c1ccc(-c2ccc(/C=N/O)o2)cc1	5967	4	1	1	-9	5
O=C(COC(=O)c1cc(S(=O)(=O)N2CCCC2)ccc1O)NCCc1ccccc1	5321	1	-6	3	8	0
CSCCC(NC(=O)c1ccccc1Cl)C(=O)N1CCN(C(C)=O)CC1 (stereo not drawn)	5403	0	-5	0	-3	2
CCC1=NN2C(=N)/C(=C\c3ccc(OCCOc4ccc(NC(C)=O)cc4)cc3)C(=O)N=C2S1	3515	51*	16	3	2	10
O=C(c1cccc(Br)c1)N1CCCC1	23116*	0	1	?	-1	-1
Cc1cc(Oc2ccc(C(F)(F)F)cc2[N+](=O)[O-])c2c3c(c(=O)oc2c1)CCC3	8890	1	10	0	1	5
CC(C)(C)NC(=O)CSc1nc(N)cc(=O)[nH]1	4463	-6	-6	-1	0	1
CCOC(=O)C1=C(C)N(c2ccc(C)cc2)C(=O)/C1=C\c1cccs1	16417*	-4	-4	-1	-1	7
COC(=O)c1c(C(=O)OC)c(C)n(Cc2ccco2)c1C	3624	0	-33	-1	-1	4
Cc1cc(=O)oc2cc(OC(C)C(=O)NCC3CCC(C(=O)O)CC3)ccc12 (stereo not drawn)	3967	8	-10	0	28*	18
Cc1nc(-c2c(C(F)(F)F)noc2-c2ccc(O)cc2O)cs1	17928*	-2	-9	?	0	8
COc1cc(S(=O)(=O)N2CCCN(C)CC2)ccc1NC(C)=O	5223	-1	7	1	4	-7
CC1CCN(CC(=O)Nc2nn(-c3ccccc3)nc2C(N)=O)CC1	2054	0	-2	0	-2	-4
Cc1c(C(=O)NC(C)c2ccncc2)oc2ccccc12 (stereo not drawn)	21661*	-3	-1	?	0	-2
COc1ccc(S(=O)(=O)NN=C2CCCC2)cc1	20396*	-1	0	-1	0	-10
SMILES	Autofluor counter	Anthrax LF prot	BoNT-F LC inh	BoNT A protease	Mtb FBA inh	GDH-TPI inh
O=[N+]([O-])c1ccc(C=NNC(=S)NN=Cc2ccc([N+](=O)[O-])cc2)cc1	3563	8	0	0	-1	31*
COc1cc(C(c2nnnn2C(C)(C)C)N2CCN(C)CC2)cc(OC)c1OC (stereo not drawn)	4778	2	-29	-1	3	-2
COc1ccc(NC2=CC(=O)CC(C)(C)C2)cc1	3662	6	5	-2	-6	3
Nc1nnc(CCCCCc2nnc(N)s2)s1	4328	0	4	0	-6	-2
COC(=O)COc1ccc(S(=O)(=O)Nc2ccc3c(c2)OCCO3)cc1C	3591	14	?	-3	1	15
CC(=O)N1CCN(c2cc(N3CCc4ccccc4C3)c(F)cc2[N+](=O)[O-])CC1	17226*	-4	-8	-5	-7	9
C(=C\c1ccccc1)/CSc1nnc(-c2ccccc2)n1Cc1ccco1	23193*	-2	1	1	1	0
O=C(c1ccc(N2CCOCC2)c([N+](=O)[O-])c1)N1CCCCC1	5970	-5	0	-1	0	-5
CCc1ccc2nc(SCC(=O)N3CCCCC3)c(C#N)cc2c1	4494	2	11	2	4	0
O=C(CCCC(=O)OCC(=O)c1ccc(F)cc1)Nc1cc(C(F)(F)F)ccc1Cl	20642*	-2	-6	?	-2	-10
O=S1(=O)N=C(N(CCO)/N=C/C=C/c2ccccc2)c2ccccc21	2439	-1	0	0	-3	56*
CN(C)c1oc(-c2ccccc2)nc1C#N	22791*	-4	1	0	+	18
O=c1c2c3nc4ccccc4nc3n(CCN3CCOCC3)c2ncn1CCN1CCOCC1	3355	-9	-2	-1	22	34*
CC1CCN(S(=O)(=O)c2ccccc2)CC1	4296	6	0	2	-1	-4
CCN(C(=O)COC(=O)c1c(-c2ccccc2)noc1C)C1CCS(=O)(=O)C1 (stereo not drawn)	3499	-4	13	0	-10	14
Cc1ccc(OCCSc2ncccn2)c(C)c1	3449	-8	-2	0	1	6
CS(=O)(=O)N1CCN(c2ccccc2NC(=O)c2ccc(-c3ccc(Br)cc3)o2)CC1	16514*	-5	-1	0	0	27
COc1cc(OC)cc(-c2c(C#Cc3ccsc3)c3cc(-c4cccc5[nH]ccc45)ccc3n2C)c1	3975	-4	-3	0	21	20
O=C(CNC(=O)c1ccc(Cl)cc1)NCc1ccccn1	4091	2	-3	-1	-1	7
Cc1ccc2cccnc2c1NC(=S)NC(=O)c1ccccc1	22969*	2	1	?	5	24
CN(C)c1ccc(C(=O)/C=C/c2cccnc2)cc1	3094	-1	-6	-2	-14	15
Cc1cccc(NC(=O)CN2C(=O)COc3ccc(Cl)cc32)c1	7994	-2	-5	-1	-3	0
CCCCC(=O)Nc1nnc(S(=O)(=O)N2CCCc3ccccc32)s1	5580	-8	-7	0	0	10
COc1cccc(-n2nc(C(=O)N3CC(C)CC(C)C3)c3ccccc3c2=O)c1 (stereo not drawn)	20358*	-8	8	6	0	0
CCOc1ccccc1NC(=O)CSc1nnc(CCC(=O)Nc2ccccc2F)n1C	4237	3	2	2	-2	6
Nn1c(SCC(=O)Nc2ccccc2)nnc1C1CCCCC1	6704	-1	-3	0	0	-12
CN(C)CCCNc1oc(-c2ccccc2)nc1C#N	2795	-4	-8	0	131*	6
